Shown are actives, neighbours in structure and some others; about 3.7% of the full set was active somewhere.
CHT inh – inhibitors of human choline transporter CHT; CHT-expressing cells, membrane potential dye, choline response; hits give low values; Q9GZV3; hit rate 0.86% among 310,000; B-score at 10 µM;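 active means B-score over 3 SD under the library average, and starting fluorescence ratio not unusually high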;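 further: choline stimulus applied at its EC90 after an EC20 pre-addition; B-score computed on integrated fluorescence ratio after choline addition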
CHT allo act – allosteric activators of human choline transporter CHT. hit rate 0.49% among 310,000. B-score at 10 µM. CHT-expressing cells, membrane potential dye, choline EC20; hits give high values; LV-AA mutant CHT in HEK293 cells. AID 488977. Q9GZV3;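 active means initial fluorescence not abnormally high and integrated response B-score, plate-corrected, over 3 SD above library mean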
ANO1 block – inhibitors of mouse TMEM16A calcium-activated chloride channel; Q8BHY3; HEK293 TMEM16A/YFP iodide influx fluorescence, ionomycin; normalized B-score (activity score, 25-100; higher = stronger inhibition) at 10 µM; hit rate 1.2% among 310,000;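 active means ratio plate-corrected score three or more library SD toward inhibition, starting fluorescence score within five deviations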;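 further: score derived from kinetic fluorescence span divided by baseline fluorescence per well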
GPR7 antag – blocks human GPR7 receptor signaling; P48145; GPR7-expressing cells, fluorescence antagonist assay; inhibition, % at 4.4 µM; hit rate 1.1% among 290,000; AID 1861; in the data active means inhibition above about 16%, passing the limit was not always enough;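 further: cells stimulated with the agonist NPW; 0% = agonist with vehicle and 100% = vehicle without agonist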
Target sequence (P48145 whole entry, looked up): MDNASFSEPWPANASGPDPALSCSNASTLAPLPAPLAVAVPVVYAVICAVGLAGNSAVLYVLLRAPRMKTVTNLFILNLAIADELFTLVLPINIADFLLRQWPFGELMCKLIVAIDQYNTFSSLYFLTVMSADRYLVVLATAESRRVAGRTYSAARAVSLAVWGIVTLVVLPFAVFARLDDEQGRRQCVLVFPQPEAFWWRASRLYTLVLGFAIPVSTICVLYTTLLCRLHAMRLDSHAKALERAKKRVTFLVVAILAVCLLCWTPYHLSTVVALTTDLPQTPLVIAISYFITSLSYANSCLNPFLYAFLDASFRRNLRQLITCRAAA
ANO1 activ – activates or potentiates the mouse TMEM16A chloride channel; Q8BHY3; hit rate 0.3% among 340,000; B-score at 10 µM; HEK293 TMEM16A/YFP-H148Q/I152L, iodide quench fluorescence; hits give low values;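 active means fluorescence-ratio B-score plate-corrected deviation score at least 3 library SD below zero, with starting fluorescence score within 5 deviations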;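 further: channel opened by trigger with iodide after compound preincubation; score built on the fluorescence ratio of max minus min over baseline; more negative score means more quench and so TMEM16A activation or potentiation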
Kir21 inh – Kir2.1 (mouse) channel inhibition; HEK293-Kir2.1, FluxOR thallium flux fluorescence; hits give low values; B-score at 10 µM; hit rate 0.85% among 310,000;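 active means fluorescence ratio B-score at or below minus 3 SD of library scores, with starting-brightness B-score within 2 SD, cut at about -4.2 in these data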;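 further: channel flux triggered by added potassium and thallium sulfate stimulus; B-score of peak minus minimum fluorescence over baseline after thallium stimulus; more negative B-score means stronger Kir2.1 block with less thallium influx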
CHT block conf – human CHT inhibition, confirmatory screen. AID 493221. hit rate 70% among 2,400. shares compounds with CHT inh. CHT activity remaining % of control (hits give low values), % at 10 µM. CHT-expressing cells, choline membrane potential dye; LV-to-AA substituted CHT, HEK293 cells;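 active means choline transporter activity left, mean of duplicates at 10 µM, below buffer-only control mean minus 3 SD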;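 further: depolarization triggered by choline at its EC90 following an EC20 pre-addition; 0% = hemicholinium-3 full block and 100% = buffer-only control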
HEK293 MPD ctr – activity in parental HEK293 cells lacking CHT; hit rate 4% among 2,400; membrane potential ratio readout (active if shifted either direction beyond buffer ±3SD; no single direction) at 10 µM; shares compounds with CHT inh; membrane potential dye, choline response; active = decrease or increase beyond buffer ±3SD;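 further: parental cells lack the transporter so any hit is non-specific; ratio is peak minus trough fluorescence over baseline after EC90 choline challenge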
* = called active by the depositor; i = inactive; · = no result shown.

SMILES	CHT inh	CHT allo act	ANO1 block	GPR7 antag	ANO1 activ	Kir21 inh	CHT block conf	HEK293 MPD ctr
Cc1ccc(CNc2ncc(-c3ccccc3)n2C)o1	-5.1*	i	i	12	i	-1.6	34%*	i
CCCCn1nc2cc(C(=O)NC3CCCc4ccccc43)ccc2c1OCC (stereo not given)	-9.6*	i	i	-14	i	-1.2	21%*	i
CNc1nnc(SCC(=O)c2c(N)n(C3CC3)c(=O)[nH]c2=O)s1	·	·	·	·	i	·	·	·
COC(=O)c1cccc(NC(=O)COc2cccc([N+](=O)[O-])c2)c1	i	i	i	-7	i	-0.04	·	·
Cc1ccc(C(=O)N/C(=C/c2ccco2)C(=O)Nc2cccc(C)c2)cc1	-5.7*	i	i	4	i	-1.5	62%*	i
CC(C)(C)C(=O)N1CCN(c2ccc(NC(=O)c3ccc4c(c3)OCCO4)cc2)CC1	-5.4*	i	i	-9	i	0	66%*	i
CC(C)NS(=O)(=O)c1ccc(CCC(=O)N2CCc3ccccc3C2)cc1	-5.1*	i	i	3	i	-1.9	46%*	i
COc1cccc(NC(=O)CN2CCN(c3ccccc3F)CC2)c1	-5.9*	i	i	-8	i	0.19	i	i
Cn1c(=O)[nH]c(=O)c2c1nc1n2CCCN1Cc1ccccc1	i	i	i	-16	i	-2	·	·
COc1ccc(CCN(C)C(=O)c2cnc(C)cn2)cc1OC	i	i	i	-2	i	-0.02	·	·
Oc1c(Br)cccc1/C=N/c1ncn[nH]1	i	i	i	-11	i	0.99	·	·
OCCOc1cccc(CN2CCC(CO)(CCOc3ccccc3)CC2)c1	-10*	i	i	-2	i	-0.86	i	i
O=C(OCC(=O)N1CCCc2ccccc21)c1cc(Br)ccc1O	i	i	i	·	i	-2.8	·	·
O=C(Nc1ccc(S(=O)(=O)NC2=NCCCCC2)cc1)C1COc2ccccc2O1 (stereo not given)	-5.1*	i	i	-2	i	-0.21	40%*	i
O=C(C1CCN(CCCc2ccccc2)CC1)N(CCc1ccccc1)Cc1ccccc1	-8.2*	i	i	13	i	-3.7	23%*	3.5*
C[N+](C)(C)CC=O	-6*	i	i	·	i	·	22%*	i
CCN(CC)S(=O)(=O)c1ccc(OC)c(NC(=S)Nc2ccc(C)c(C)c2)c1	-6*	i	i	-8	i	-0.03	53%*	i
Cc1ccc(C(=O)Nc2cccc(C(F)(F)F)c2)cc1NC(=O)c1csc(-c2ccncc2)n1	-8*	i	i	·	i	3.7	25%*	i
CC(C)Oc1ccc(C(CCNCc2ccc(O)cc2)c2ccccc2)cc1 (stereo not given)	i	i	i	26	i	-2.5	·	·
CC1CN(C(=O)C(Sc2ccccc2)c2ccccc2)CC(C)O1 (stereo not given)	i	i	i	-14	i	0.81	·	·
Cc1nn(-c2ccccc2)c(N2CCCC2)c1/C=N/Nc1ccc(S(N)(=O)=O)cc1[N+](=O)[O-]	-5*	i	i	7	i	-0.61	i	i
Cc1noc(/C=C/c2cccs2)c1S(=O)(=O)N1CCC(C(=O)NCCCN2CCC(C)CC2)CC1	-5.1*	i	i	-8	i	-0.72	i	i
C=Cn1cc[n+](CC(=O)c2ccc(Cl)c(Cl)c2)c1	-7.2*	i	i	-5	i	0.48	48%*	i
Oc1ccc(/C=N/n2c(-c3ccccc3)n[nH]c2=S)cc1Br	-6*	i	i	-16	i	2.5	54%*	i
CC(C)(C)c1cc(NCCCn2ccnc2)n2ncc(-c3ccccc3)c2n1	i	i	i	-11	i	0.17	·	·
SMILES	CHT inh	CHT allo act	ANO1 block	GPR7 antag	ANO1 activ	Kir21 inh	CHT block conf	HEK293 MPD ctr
Oc1ccc(Nc2nc(-c3ccc4ccccc4c3)cs2)cc1	i	i	i	1	i	-0.08	·	·
COc1ccc(CCN2CCCC(CN(C)Cc3cc(Cl)c(O)c(OC)c3)C2)cc1 (stereo not given)	i	i	i	-14	i	-1.6	·	·
C=CCNC(=O)c1ccc(NC(=O)CC2SC(N3CCCC3)=NC2=O)cc1 (stereo not given)	i	i	i	·	i	0.15	·	·
COc1ccc(N2CCN(c3nc(NCCO)nc(N4CCOCC4)n3)CC2)cc1	-6.1*	i	i	12	i	-0.34	i	i
CC(C)=C[C@H]1C[C@H](C)[C@H]2CC[C@H](C)c3c(O[C@@H]4OC[C@@H](O)[C@H](O)C4O)c(O)c(C)c1c32 (stereo not given in full)	·	·	·	·	i	·	·	·
NC(=O)C1CCN(C(=O)CCC(=O)N2CCOc3ccc(Cl)cc32)CC1	i	i	i	0	i	0.7	·	·
CCn1cc(CCC(=O)NCc2cccc(OC)c2OC)c2ccccc21	i	i	i	-8	i	-6.6	·	·
Cc1c(C)n(C)c2ccc(C(=O)NCCCN3CCCC3)cc12	i	i	i	-22	i	-0.38	·	·
CCOC(=O)c1csc(NC(=O)c2ccc(S(=O)(=O)N(C)C)cc2)n1	i	i	i	-6	i	0.46	·	·
O=C(OCC(=O)N1CCN(c2ccccc2)CC1)c1ccc[n+]([O-])c1	i	i	i	-20	i	0.08	·	·
CCCOP(=O)(c1ccc(N(C)C)cc1)C(O)c1ccc(Br)cc1 (stereo not given)	-5.8*	i	i	8	i	-1.4	68%*	i
CCOC(=O)c1c(CCl)nc2ccccc2c1C	-8.9*	i	i	-15	i	-0.18	68%*	i
O=C(NC1CCCCC1)c1ccc(OC2CCN(Cc3ccccn3)CC2)cc1	-13*	i	i	-2	i	0.58	-6.3%*	i
Cc1cc([N+](=O)[O-])ccc1NC(=O)CN1C2CCC1CC(NC(=O)NC13CC4CC(CC(C4)C1)C3)C2 (stereo not given)	i	i	i	-3	i	0	·	·
COc1ccc(NC(=O)CCCNC(=O)c2ccc(Cl)cc2)cc1OC	-6.6*	i	i	4	i	0.08	i	i
COC(=O)c1sc(NC(=S)NNC(=O)c2c(Br)c(C)nn2C)c(C(=O)OC)c1C	-5.6*	i	100*	-12	i	0.46	i	i

High-throughput results as filed in PubChem.
